# What was measured:
# Test in all cases: DAPPL (digital affinity profiling via proximity ligation, sequencing); 10 mM Tris-HCl pH 7.5, 50 mM NaCl, 1 mM DTT, 4% glycerol, room temperature, 30 min; GST-TFs on glutathione beads, 16-mer random dsDNA library, 0.1% formaldehyde crosslink after washing; high values mean tight binding
# FEV = target: T1, FEV (Homo sapiens, UniProt Q99581 1-238); conditions: protein: recombinant; tags: N-terminal GST; dsDNA, one strand shown
# T1 sequence: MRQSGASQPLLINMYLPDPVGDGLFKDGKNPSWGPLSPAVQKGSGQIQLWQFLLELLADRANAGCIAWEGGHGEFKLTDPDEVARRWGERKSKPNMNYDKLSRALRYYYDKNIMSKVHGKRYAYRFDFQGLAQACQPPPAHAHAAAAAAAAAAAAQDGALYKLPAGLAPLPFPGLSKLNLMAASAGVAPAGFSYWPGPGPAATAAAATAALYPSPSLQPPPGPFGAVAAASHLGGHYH
# Procedure, shortened: (§1)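 Binding signal is each hexamer's read frequency for a factor divided by its frequency in the tag-only sample. The factors were GST-fused human transcription factors from yeast, captured on glutathione beads, DNA-barcoded and pooled with that sample. Pools were incubated with 200 nmole of a random double-stranded 16-mer DNA library in Tris/NaCl/DTT/glycerol buffer at room temperature for 30 min, then washed, crosslinked with 0.1% formaldehyde, proximity-ligated with BsaI/T4 ligase (1 h, 37 °C), PCR-amplified and sequenced on an Illumina NextSeq500.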
# ETV5 = ETV5 (Homo sapiens, UniProt P41161 1-510); conditions: protein: recombinant; tags: N-terminal GST; dsDNA, one strand shown
# Procedure, shortened: as §1
# HSF1 = HSF1 (Homo sapiens, UniProt Q00613 1-529); conditions: protein: recombinant; tags: N-terminal GST; chain copies: 3; dsDNA, one strand shown
# Procedure, shortened: as §1
# SPIC = target: T2, SPIC (Homo sapiens, UniProt Q8N5J4 1-248); conditions: protein: recombinant; tags: N-terminal GST; dsDNA, one strand shown
# T2 sequence: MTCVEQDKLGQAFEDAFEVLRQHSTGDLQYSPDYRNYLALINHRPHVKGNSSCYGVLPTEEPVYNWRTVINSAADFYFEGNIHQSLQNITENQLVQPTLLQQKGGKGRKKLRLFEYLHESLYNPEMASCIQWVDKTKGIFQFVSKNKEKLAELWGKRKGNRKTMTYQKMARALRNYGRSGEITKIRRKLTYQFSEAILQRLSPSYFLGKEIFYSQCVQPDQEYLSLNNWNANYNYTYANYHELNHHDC
# Procedure, shortened: as §1
# ELF4 = ELF4 (Homo sapiens, UniProt Q99607 1-663); conditions: protein: recombinant; tags: N-terminal GST; dsDNA, one strand shown
# Procedure, shortened: as §1
# ELK4 = target: T3, ELK4 (Homo sapiens, UniProt P28324-2 1-405); conditions: protein: recombinant; tags: N-terminal GST; dsDNA, one strand shown
# T3 sequence: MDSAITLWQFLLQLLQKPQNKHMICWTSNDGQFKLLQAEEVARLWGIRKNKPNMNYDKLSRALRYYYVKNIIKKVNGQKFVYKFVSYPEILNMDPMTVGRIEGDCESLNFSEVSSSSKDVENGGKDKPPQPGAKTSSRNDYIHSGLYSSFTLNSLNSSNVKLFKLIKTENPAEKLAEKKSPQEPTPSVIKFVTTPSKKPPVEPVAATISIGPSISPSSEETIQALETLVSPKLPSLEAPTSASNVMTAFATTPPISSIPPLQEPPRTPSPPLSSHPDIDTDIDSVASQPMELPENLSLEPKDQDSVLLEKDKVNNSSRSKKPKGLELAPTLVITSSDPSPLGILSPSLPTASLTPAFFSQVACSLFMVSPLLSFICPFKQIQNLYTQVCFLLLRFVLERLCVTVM
# Procedure, shortened: as §1
# ETV2 = target: T4, ETV2 (Homo sapiens, UniProt O00321 1-342); conditions: protein: recombinant; tags: N-terminal GST; dsDNA, one strand shown
# T4 sequence: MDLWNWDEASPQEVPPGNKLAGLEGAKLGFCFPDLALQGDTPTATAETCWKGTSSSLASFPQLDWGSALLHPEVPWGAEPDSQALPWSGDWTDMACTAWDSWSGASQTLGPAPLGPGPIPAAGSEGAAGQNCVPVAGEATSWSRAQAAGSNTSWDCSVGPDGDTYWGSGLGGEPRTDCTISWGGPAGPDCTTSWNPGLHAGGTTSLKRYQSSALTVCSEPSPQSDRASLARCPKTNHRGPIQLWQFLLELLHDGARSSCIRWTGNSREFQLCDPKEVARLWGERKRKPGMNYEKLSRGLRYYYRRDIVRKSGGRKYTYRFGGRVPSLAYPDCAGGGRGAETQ
# Procedure, shortened: as §1
# ELF3 = target: T5, ELF3 (Homo sapiens, UniProt P78545 1-371); conditions: protein: recombinant; tags: N-terminal GST; dsDNA, one strand shown
# T5 sequence: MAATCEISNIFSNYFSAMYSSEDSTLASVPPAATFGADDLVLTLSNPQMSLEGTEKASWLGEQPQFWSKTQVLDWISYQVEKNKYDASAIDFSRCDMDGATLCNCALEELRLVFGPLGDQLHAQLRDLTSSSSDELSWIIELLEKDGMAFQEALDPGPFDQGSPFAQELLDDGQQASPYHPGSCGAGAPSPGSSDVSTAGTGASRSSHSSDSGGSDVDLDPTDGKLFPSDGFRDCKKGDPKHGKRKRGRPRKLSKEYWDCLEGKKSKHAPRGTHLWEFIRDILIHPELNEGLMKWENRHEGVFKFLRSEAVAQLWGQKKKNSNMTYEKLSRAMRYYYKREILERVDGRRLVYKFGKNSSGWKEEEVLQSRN
# Procedure, shortened: as §1
# CRX = CRX (Homo sapiens, UniProt O43186 1-299); conditions: protein: recombinant; tags: N-terminal GST; dsDNA, one strand shown
# Procedure, shortened: as §1
# ETV1 = ETV1 (Homo sapiens, UniProt P50549 1-477); conditions: protein: recombinant; tags: N-terminal GST; dsDNA, one strand shown
# Procedure, shortened: as §1
# ERF = target: T6, ERF (Homo sapiens, UniProt P50548 1-548); conditions: protein: recombinant; tags: N-terminal GST; dsDNA, one strand shown
# T6 sequence: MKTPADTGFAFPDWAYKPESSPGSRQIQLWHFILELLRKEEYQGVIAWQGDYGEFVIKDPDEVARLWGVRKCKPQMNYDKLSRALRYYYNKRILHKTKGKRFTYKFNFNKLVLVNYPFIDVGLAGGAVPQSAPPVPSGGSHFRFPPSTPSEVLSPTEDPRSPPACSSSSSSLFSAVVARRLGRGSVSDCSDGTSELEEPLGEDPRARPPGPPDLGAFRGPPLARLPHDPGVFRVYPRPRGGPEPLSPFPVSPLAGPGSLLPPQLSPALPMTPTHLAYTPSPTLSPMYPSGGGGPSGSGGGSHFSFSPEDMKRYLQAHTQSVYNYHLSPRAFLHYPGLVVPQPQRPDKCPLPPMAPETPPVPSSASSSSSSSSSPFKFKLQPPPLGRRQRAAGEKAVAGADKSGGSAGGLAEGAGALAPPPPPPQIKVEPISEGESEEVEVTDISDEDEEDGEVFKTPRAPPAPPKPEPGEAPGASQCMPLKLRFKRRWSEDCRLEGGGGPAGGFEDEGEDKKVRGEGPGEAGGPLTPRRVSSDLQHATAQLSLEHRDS
# Procedure, shortened: as §1
# ETV3L = target: T7, ETV3L (Homo sapiens, UniProt Q6ZN32 1-361); conditions: protein: recombinant; tags: N-terminal GST; dsDNA, one strand shown
# T7 sequence: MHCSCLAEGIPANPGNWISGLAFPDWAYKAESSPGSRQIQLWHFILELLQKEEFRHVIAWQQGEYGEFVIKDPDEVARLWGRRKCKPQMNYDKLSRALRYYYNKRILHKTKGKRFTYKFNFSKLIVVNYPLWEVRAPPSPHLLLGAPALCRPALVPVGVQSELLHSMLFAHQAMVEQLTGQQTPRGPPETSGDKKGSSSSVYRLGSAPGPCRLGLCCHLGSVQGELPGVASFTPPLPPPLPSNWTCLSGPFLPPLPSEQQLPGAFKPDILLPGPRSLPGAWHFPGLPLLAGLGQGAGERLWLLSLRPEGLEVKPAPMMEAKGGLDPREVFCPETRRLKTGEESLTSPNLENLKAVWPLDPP
# Procedure, shortened: as §1
# ETS2 = target: T8, ETS2 (Homo sapiens, UniProt P15036 1-469); conditions: protein: recombinant; tags: N-terminal GST; dsDNA, one strand shown
# T8 sequence: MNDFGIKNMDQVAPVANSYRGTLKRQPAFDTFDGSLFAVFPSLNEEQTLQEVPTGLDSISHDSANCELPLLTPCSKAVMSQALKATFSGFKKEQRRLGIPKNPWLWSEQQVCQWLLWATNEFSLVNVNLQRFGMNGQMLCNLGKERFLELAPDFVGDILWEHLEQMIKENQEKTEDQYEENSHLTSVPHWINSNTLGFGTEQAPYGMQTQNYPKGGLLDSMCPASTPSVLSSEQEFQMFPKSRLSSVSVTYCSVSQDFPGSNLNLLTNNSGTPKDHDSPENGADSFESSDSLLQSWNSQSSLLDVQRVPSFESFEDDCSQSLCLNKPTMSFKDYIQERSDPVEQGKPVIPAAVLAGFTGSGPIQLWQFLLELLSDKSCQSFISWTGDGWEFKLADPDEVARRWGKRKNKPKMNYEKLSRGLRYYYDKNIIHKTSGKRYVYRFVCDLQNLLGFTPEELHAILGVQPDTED
# Procedure, shortened: as §1
# SPDEF = target: T9, SPDEF (Homo sapiens, UniProt O95238 1-335); conditions: protein: recombinant; tags: N-terminal GST; dsDNA, one strand shown
# T9 sequence: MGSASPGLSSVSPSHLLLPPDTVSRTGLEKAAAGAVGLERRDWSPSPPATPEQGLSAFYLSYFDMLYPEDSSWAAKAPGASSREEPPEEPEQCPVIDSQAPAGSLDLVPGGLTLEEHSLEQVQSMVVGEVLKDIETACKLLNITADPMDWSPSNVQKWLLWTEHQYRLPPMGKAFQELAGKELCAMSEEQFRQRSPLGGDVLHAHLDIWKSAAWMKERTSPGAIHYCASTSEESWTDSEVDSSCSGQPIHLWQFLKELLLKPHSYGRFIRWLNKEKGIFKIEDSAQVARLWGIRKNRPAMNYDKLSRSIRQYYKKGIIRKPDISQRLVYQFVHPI
# Procedure, shortened: as §1
# ETV7 = target: T10, ETV7 (Homo sapiens, UniProt Q9Y603 1-341); conditions: protein: recombinant; tags: N-terminal GST; dsDNA, one strand shown
# T10 sequence: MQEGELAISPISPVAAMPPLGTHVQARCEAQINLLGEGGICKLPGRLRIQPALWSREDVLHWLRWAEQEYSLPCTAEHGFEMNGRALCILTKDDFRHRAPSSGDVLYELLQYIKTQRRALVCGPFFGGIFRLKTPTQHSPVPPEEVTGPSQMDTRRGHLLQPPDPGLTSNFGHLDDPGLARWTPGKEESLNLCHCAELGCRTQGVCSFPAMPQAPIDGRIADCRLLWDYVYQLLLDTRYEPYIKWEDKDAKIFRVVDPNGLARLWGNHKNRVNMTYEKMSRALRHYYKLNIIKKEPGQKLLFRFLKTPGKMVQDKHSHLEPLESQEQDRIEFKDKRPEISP
# Procedure, shortened: as §1
# ELF5 = target: T11, ELF5 (Homo sapiens, UniProt Q9UKW6-2 1-255); conditions: protein: recombinant; tags: N-terminal GST; dsDNA, one strand shown
# T11 sequence: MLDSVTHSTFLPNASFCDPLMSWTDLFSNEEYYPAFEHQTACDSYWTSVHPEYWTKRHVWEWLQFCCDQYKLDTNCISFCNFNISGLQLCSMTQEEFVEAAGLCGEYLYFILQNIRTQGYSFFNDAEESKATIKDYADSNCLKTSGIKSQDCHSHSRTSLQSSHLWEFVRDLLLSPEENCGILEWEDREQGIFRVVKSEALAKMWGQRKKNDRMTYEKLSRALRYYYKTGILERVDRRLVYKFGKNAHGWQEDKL
# Procedure, shortened: as §1
# ETV3 = target: T12, ETV3 (Homo sapiens, UniProt P41162-2 1-143); conditions: protein: recombinant; tags: N-terminal GST; dsDNA, one strand shown
# T12 sequence: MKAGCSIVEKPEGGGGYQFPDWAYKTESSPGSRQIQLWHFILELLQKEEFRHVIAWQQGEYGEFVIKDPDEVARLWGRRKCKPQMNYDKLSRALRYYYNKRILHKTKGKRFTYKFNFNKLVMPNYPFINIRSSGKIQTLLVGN
# Procedure, shortened: as §1
# ETV6 = ETV6 (Homo sapiens, UniProt P41212 1-452); conditions: protein: recombinant; tags: N-terminal GST; dsDNA, one strand shown
# Procedure, shortened: as §1
# Sequence of ETV6 (P41212 whole entry): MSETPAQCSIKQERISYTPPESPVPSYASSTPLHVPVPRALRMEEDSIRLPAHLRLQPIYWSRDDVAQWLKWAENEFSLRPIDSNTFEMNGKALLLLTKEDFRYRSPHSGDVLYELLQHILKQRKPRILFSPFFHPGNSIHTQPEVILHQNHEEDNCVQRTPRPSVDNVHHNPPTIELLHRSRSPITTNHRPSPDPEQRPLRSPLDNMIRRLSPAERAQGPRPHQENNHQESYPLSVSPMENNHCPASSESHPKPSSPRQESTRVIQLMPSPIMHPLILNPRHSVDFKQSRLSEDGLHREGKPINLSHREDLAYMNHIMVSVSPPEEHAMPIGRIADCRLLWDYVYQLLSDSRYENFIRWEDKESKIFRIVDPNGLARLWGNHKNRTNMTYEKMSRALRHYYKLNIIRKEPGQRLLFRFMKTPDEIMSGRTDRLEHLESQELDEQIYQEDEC
# Sequence of CRX (O43186 whole entry): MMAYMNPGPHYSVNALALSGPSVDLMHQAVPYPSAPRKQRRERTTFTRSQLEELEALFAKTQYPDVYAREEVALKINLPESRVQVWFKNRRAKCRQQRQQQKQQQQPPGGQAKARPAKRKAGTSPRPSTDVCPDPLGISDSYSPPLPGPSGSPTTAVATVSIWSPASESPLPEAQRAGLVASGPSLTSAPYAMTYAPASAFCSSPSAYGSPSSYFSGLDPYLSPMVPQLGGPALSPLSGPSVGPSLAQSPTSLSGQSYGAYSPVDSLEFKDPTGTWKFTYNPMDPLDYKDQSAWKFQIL
# Sequence of ELF4 (Q99607 whole entry): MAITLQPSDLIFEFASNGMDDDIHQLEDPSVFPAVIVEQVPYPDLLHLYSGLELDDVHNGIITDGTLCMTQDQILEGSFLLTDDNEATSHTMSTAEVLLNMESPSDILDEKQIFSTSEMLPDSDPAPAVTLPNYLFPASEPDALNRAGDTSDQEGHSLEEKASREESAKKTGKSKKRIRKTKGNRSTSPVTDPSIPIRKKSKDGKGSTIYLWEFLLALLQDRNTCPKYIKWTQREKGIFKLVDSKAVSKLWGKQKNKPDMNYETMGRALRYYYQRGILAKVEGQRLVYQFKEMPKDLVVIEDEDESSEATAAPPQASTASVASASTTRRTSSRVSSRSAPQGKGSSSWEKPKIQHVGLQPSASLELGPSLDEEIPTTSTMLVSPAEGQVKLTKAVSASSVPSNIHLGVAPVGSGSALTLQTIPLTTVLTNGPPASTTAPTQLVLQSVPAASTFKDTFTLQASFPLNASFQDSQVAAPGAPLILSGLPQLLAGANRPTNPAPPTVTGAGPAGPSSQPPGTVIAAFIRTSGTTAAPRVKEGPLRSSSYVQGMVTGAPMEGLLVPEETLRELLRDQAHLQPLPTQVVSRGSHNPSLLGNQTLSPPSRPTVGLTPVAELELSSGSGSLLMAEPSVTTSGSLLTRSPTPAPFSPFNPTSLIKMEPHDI
# Sequence of ETV5 (P41161 whole entry): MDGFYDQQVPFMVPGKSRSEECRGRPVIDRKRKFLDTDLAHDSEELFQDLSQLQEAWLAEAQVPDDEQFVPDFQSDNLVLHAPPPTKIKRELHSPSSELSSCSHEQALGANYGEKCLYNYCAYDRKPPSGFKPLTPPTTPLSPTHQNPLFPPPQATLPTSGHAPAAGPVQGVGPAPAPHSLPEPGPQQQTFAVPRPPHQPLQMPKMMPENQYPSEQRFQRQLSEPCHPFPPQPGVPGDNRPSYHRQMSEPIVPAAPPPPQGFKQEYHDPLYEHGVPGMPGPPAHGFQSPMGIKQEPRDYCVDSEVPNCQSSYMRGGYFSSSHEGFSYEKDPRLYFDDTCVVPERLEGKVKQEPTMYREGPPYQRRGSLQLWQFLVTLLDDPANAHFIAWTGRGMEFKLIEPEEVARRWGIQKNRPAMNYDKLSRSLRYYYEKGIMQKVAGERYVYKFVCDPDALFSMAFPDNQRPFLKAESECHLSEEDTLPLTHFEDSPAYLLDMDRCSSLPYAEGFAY
# Sequence of ETV1 (P50549 whole entry): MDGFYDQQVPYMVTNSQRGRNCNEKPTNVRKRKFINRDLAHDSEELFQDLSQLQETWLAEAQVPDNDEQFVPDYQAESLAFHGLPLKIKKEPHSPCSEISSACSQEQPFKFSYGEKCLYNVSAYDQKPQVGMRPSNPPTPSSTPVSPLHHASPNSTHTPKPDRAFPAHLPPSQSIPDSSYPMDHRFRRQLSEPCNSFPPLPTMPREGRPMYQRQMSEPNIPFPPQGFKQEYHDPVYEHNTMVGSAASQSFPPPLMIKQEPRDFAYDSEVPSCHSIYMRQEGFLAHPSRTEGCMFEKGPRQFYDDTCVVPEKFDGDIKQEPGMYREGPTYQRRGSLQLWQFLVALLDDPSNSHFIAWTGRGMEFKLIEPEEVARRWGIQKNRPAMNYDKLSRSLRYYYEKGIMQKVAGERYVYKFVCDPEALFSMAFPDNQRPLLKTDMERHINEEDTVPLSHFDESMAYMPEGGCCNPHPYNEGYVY
# Sequence of HSF1 (Q00613 whole entry): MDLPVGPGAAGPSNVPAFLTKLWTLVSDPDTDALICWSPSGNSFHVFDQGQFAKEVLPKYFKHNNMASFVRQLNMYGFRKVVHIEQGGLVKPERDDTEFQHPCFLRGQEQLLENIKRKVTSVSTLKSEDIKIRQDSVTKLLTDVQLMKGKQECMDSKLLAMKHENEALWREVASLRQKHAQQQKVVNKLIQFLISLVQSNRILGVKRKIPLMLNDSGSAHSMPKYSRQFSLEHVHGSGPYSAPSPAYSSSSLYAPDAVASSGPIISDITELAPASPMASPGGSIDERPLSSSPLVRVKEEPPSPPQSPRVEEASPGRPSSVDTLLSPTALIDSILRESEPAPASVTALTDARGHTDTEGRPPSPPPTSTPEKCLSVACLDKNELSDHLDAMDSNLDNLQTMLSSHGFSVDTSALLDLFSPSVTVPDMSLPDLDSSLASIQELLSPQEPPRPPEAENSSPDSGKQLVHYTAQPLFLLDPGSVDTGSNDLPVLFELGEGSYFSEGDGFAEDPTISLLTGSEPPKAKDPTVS
sequence,measurement,setting,value
AACTAC,binding signal,FEV,"1.35 fold enrichment (6-mer frequency, TF over GST control)"
same,binding signal,ETV5,"1.38 fold enrichment (6-mer frequency, TF over GST control)"
same,binding signal,HSF1,"1.22 fold enrichment (6-mer frequency, TF over GST control)"
same,binding signal,SPIC,"1.35 fold enrichment (6-mer frequency, TF over GST control)"
same,binding signal,ELF4,"1.39 fold enrichment (6-mer frequency, TF over GST control)"
same,binding signal,ELK4,"1.32 fold enrichment (6-mer frequency, TF over GST control)"
same,binding signal,ETV2,"1.42 fold enrichment (6-mer frequency, TF over GST control)"
same,binding signal,ELF3,"1.31 fold enrichment (6-mer frequency, TF over GST control)"
same,binding signal,CRX,"1.2 fold enrichment (6-mer frequency, TF over GST control)"
same,binding signal,ETV1,"1.34 fold enrichment (6-mer frequency, TF over GST control)"
same,binding signal,ERF,"1.54 fold enrichment (6-mer frequency, TF over GST control)"
same,binding signal,ETV3L,"1.44 fold enrichment (6-mer frequency, TF over GST control)"
same,binding signal,ETS2,"1.42 fold enrichment (6-mer frequency, TF over GST control)"
same,binding signal,SPDEF,"1.48 fold enrichment (6-mer frequency, TF over GST control)"
same,binding signal,ETV7,"1.39 fold enrichment (6-mer frequency, TF over GST control)"
same,binding signal,ELF5,"1.5 fold enrichment (6-mer frequency, TF over GST control)"
same,binding signal,ETV3,"1.45 fold enrichment (6-mer frequency, TF over GST control)"
same,binding signal,ETV6,"1.51 fold enrichment (6-mer frequency, TF over GST control)"
